The list is not random: actives were taken first. Their share in the collection is about 1.7%.
Vif imaging: HIV Vif self-association inhibitors, primary screen, imaging, HEK293T, single point | HEK293T cells, Vif self-association by quenched fluorescence, 24 h | inhibition, % at 7.49 µM | actives 0.35% (n = 340,000); in the data active = inhibition above about 50%, passing the limit was not always enough
aDG glyco up: activators of alpha-DG glycosylation, primary screen, uHTS, Pro5-aDG cells, AlphaScreen; activation, % at 10 µM; alpha-DG glycosylation AlphaScreen (IIH6); 0% Pro5, 100% B10-LARGE cell signal; actives 0.22% (n = 360,000); AID 624168, 2012;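 active = activation of at least 8% versus controls, or a plate z-score of at least 8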;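 also: Pro5 are CHO cells carrying HIG-tagged alpha-DG that lacks glycosylation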
ARNT-TACC3 inh: disruptors of ARNT/TACC3 protein interaction, primary screen, biochemical, AlphaScreen, single concentration | inhibition, % at 9.99 µM | AID 623870, 2012 | AlphaScreen His-ARNT PAS-B/GST-TACC3 binding, luminescence; TACC3 fragment carries E629A point mutation | actives 0.66% (n = 390,000) | Transforming acidic coiled-coil-containing protein 3 (Homo sapiens), Q9Y6A5;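 active = mean inhibition of replicates at least 50% and at least half of replicates each reaching 50%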;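 also: 0% = complete ARNT plus TACC3 wells and 100% = ARNT alone without TACC3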
Glyco luc inh: increase of ERlucT glycosylation luciferase signal, primary screen, N-linked glycosylation inhibitor project, D54 ERlucT cells, luminescence, set 2; D54 ERlucT glycosylation luciferase reporter, 24 h; percent of 100 nM tunicamycin response; reporter increase, % at 12.5 µM; actives 0.23% (n = 360,000);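 active = mean luciferase reporter signal, scaled so untreated is 0 and the glycosylation-blocking control 100, at or above a set limit in every replicate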;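 also: luciferase carries N-glycosylation sites so blocking glycosylation raises the light; 0% = median of neutral control wells and 100% = median of 100 nM tunicamycin wells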
H9c2 protect: cardioprotection against H2O2-induced cell death, primary screen, uHTS, H9c2 cells, ATPLite luminescence. H9c2 cardiomyocytes, H2O2 injury protection, 2 h. protection from H2O2 cell death, % at 20 µM. actives 0.63% (n = 360,000);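 active = compounds giving at least 50% protection of heart cells from peroxide-induced death in the single-dose screen, raw or plate-pattern-corrected value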;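 also: 0% = DMSO wells with peroxide and 100% = DMSO wells without peroxide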
Active calls of the source: *.

Results for O=S(=O)(Cc1ccccc1)N1CCCCN2[C@H](CO)[C@H](c3ccc(-c4cncnc4)cc3)[C@H]2C1 ?
ARNT-TACC3 inh: 0

Results for COc1ccc(C(C(=O)NC2CCCC2)N(C(=O)c2snc(C(N)=O)c2N)c2cccc(O)c2)cc1 (stereo not given) ?
Vif imaging: -5; aDG glyco up: 0; ARNT-TACC3 inh: 6; Glyco luc inh: 1; H9c2 protect: 52*

What do the screens show for `COc1cc(-c2noc(C)c2/C=C/c2ccc(N)cc2)cc(OC)c1OC`?
Vif imaging: 15; aDG glyco up: 0; Glyco luc inh: 43*; H9c2 protect: 6

What do the screens show for `COCC(=O)N1[C@H](CO)[C@@H](c2ccccc2)[C@@H]1CNC(=O)c1ccccn1`?
ARNT-TACC3 inh: 2

How did c1ccc(Sc2ncnc3ccccc23)cc1 do in these assays?
aDG glyco up: 0; ARNT-TACC3 inh: -9; Glyco luc inh: 1; H9c2 protect: -1

How did CCOc1cc(/C=N/Nc2nn3cnnc3c3ccccc23)ccc1O do in these assays?
Vif imaging: -18; aDG glyco up: 0; ARNT-TACC3 inh: 57*; Glyco luc inh: 2; H9c2 protect: -12

Results for CC1=C(C(=O)O)N2C(=O)C(NC(=O)c3ccccc3Cl)C2SC1 (stereo not given) ?
Vif imaging: -12; aDG glyco up: 0; ARNT-TACC3 inh: -3; Glyco luc inh: 2; H9c2 protect: 3

Results for COc1ccc(C(NC(C)=O)c2ccc3cccnc3c2O)c(OC)c1 (stereo not given) ?
Vif imaging: 1; aDG glyco up: 0; ARNT-TACC3 inh: 64*; Glyco luc inh: -6; H9c2 protect: 36

What do the screens show for `O=C(N/N=C/c1ccccn1)c1ccc([N+](=O)[O-])cc1`?
Vif imaging: 1; aDG glyco up: 0; ARNT-TACC3 inh: 35; Glyco luc inh: 3; H9c2 protect: 3

How did O=C(C[C@H]1CC[C@H](NC(=O)Nc2ccc(F)cc2)[C@H](CO)O1)NCc1cccc(F)c1 do in these assays?
ARNT-TACC3 inh: 0

Results for O=C(/C=C/c1ccco1)N1CCN(c2ncccn2)CC1 ?
Vif imaging: 1; aDG glyco up: 0; ARNT-TACC3 inh: -26; Glyco luc inh: 2; H9c2 protect: 2

What do the screens show for `C[C@@H]1CN([C@H](C)CO)C(=O)Cc2cc(N(C)C)ccc2O[C@H]1CN(C)Cc1ccc2c(c1)OCO2`?
ARNT-TACC3 inh: 0

What do the screens show for `Cn1c(NCc2ccco2)nc2c1c(=O)n(Cc1ccc(Cl)cc1)c(=O)n2C`?
Vif imaging: -6; aDG glyco up: 0; ARNT-TACC3 inh: 21; Glyco luc inh: -7; H9c2 protect: 51*

How did CCC(CO)Oc1cc(NCc2ccc(Cl)cc2)c2ncn(C(C)C)c2c1 (stereo not given) do in these assays?
Vif imaging: 106*; aDG glyco up: 0; ARNT-TACC3 inh: 28; Glyco luc inh: 7; H9c2 protect: 0

How did CCCS(=O)(=O)c1c(S(=O)(=O)CCC)c2c(C)cccn2c1C(=O)N/N=C/c1cc(O)cc(O)c1 do in these assays?
Vif imaging: -19; aDG glyco up: 1; Glyco luc inh: 0; H9c2 protect: 53*

How did CCN(C(C)=O)c1cnc(C=NNC(N)=S)c2ccccc12 do in these assays?
Vif imaging: -3; aDG glyco up: 1; ARNT-TACC3 inh: 86*; Glyco luc inh: -8; H9c2 protect: 20

How did Cc1cccc(NC(=O)CCC(=O)N/N=C/c2ccc(O)cc2O)c1 do in these assays?
Vif imaging: 1; aDG glyco up: 0; ARNT-TACC3 inh: 60*; Glyco luc inh: 5; H9c2 protect: 69*

How did CN(C1=C(N2CCCCC2)C(=O)c2ccccc2C1=O)c1ccccc1 do in these assays?
aDG glyco up: -1; ARNT-TACC3 inh: 47*; Glyco luc inh: 4; H9c2 protect: -16

Results for CCn1c(=NC(=O)C2COc3ccccc3O2)sc2c(OC)ccc(OC)c21 (stereo not given) ?
Vif imaging: 71*; aDG glyco up: 0; ARNT-TACC3 inh: -13; Glyco luc inh: 2; H9c2 protect: -8

How did COc1ccc(-c2cc(C(F)F)n3ncc(C(=O)Nc4ccc(C(=O)N5CCOCC5)cc4)c3n2)cc1 do in these assays?
Vif imaging: 3; aDG glyco up: 0; ARNT-TACC3 inh: -5; Glyco luc inh: 14; H9c2 protect: 71*

Results for O=C(C[C@@H]1C=C[C@@H](NC(=O)c2cccc(F)c2)[C@H](CO)O1)NCCN1CCCC1 ?
ARNT-TACC3 inh: -6

What do the screens show for `CCOC(=O)c1c(NC(=O)CSc2nnc(CNc3ccc(F)cc3)o2)sc(C(C)=O)c1C`?
Vif imaging: 3; aDG glyco up: 0; ARNT-TACC3 inh: 0; Glyco luc inh: 1; H9c2 protect: -1

How did O=C(c1cccc(F)c1)N1CC[C@H]2[C@H](CO)Nc3ccc(-c4ccc(F)cc4)cc3[C@H]21 do in these assays?
ARNT-TACC3 inh: 12

How did CC(C)NC(=O)N(C)C[C@@H]1Oc2ccc(NC(=O)NC3CCCCC3)cc2CC(=O)N([C@@H](C)CO)C[C@H]1C do in these assays?
ARNT-TACC3 inh: -13

Results for COc1cc(/C=N\NC(=O)CC#N)ccc1OC/C=C/c1ccccc1 ?
Vif imaging: 18; aDG glyco up: 0; ARNT-TACC3 inh: 69*; Glyco luc inh: -3; H9c2 protect: 2

What do the screens show for `CCC(=O)N[C@H]1CC[C@H](CCNS(=O)(=O)c2ccc(Cl)cc2)O[C@H]1CO`?
ARNT-TACC3 inh: -8

How did CC(=O)N(C)C[C@H]1Oc2ncc(C#C[C@H](C)O)cc2C(=O)N([C@H](C)CO)C[C@@H]1C do in these assays?
ARNT-TACC3 inh: -6

What do the screens show for `CC(C)(C)C(=O)Nc1ccccc1C(=O)NCCCn1ccnc1`?
Vif imaging: 5; aDG glyco up: 0; ARNT-TACC3 inh: 61*; Glyco luc inh: 1; H9c2 protect: 8

Results for Cn1c(=O)[nH]c(=O)c2c1nc(NCCc1ccccc1)n2CC(O)COc1ccccc1 (stereo not given) ?
Vif imaging: 6; aDG glyco up: 0; ARNT-TACC3 inh: -6; Glyco luc inh: 10; H9c2 protect: 60*
